This is a sample that favours compounds with a hit; in the whole collection about 2.4% have one here.
HSF1 inh: HSF1 inhibition; NIH3T3-HGL HSE-luciferase, MG132-induced, luminescence 8 h; stronger effect = lower value; activity change, negative = inhibition, % at 7.5 µM (by protocol); 300,000 compounds, 0.77% hits; AID 2098;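 active = more than half of replicate wells show activity change below -50%, luminescence cut by over half; inconclusive = some wells, but at most half, below -50%; inactive = no replicate well below -50%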;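 note: luciferase reports HSF-1 transcriptional activity via heat shock element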
TLR4-MyD88 BLA: blocks binding of human TLR4 to MyD88; 200,000 compounds, 0.18% hits; inhibition, % at 8.4 µM; HeLa CL3-4 TLR4/MyD88 BLA complementation, FRET ratio; O00206+Q99836; in the data active = inhibition above about 25%
NOD2 RIPK2 PPI: inhibitors of human NOD2-RIPK2 interaction; CHO BLA complementation NOD2-RIPK2, CCF4 ratio; O43353; inhibition, % at 4.98 µM; 360,000 compounds, 0.38% hits; AID 624267; in the data active = inhibition above about 21%
TLR9-MyD88 block: TLR9-MyD88 interaction inhibition; inhibition, % at 4.98 µM; 340,000 compounds, 0.21% hits; CHO BLA complementation TLR9-MyD88, CCF4 FRET ratio;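 active = inhibition above the mean over all tested compounds plus 3 SD, cut at about 21% in these data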
HSF-1 act: increases HSF-1 driven luciferase reporter signal | NIH3T3-HGL HSF-1 luciferase reporter, MG132, 8 h; 100% = twice DMSO control signal | activation, % at 9 µM | 300,000 compounds, 1.7% hits | AID 504408;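 active = mean replicate activation of at least 50% with a set share of replicates each reaching 50%; inconclusive = only one of those two conditions met; inactive = mean below 50% and too few replicates reaching it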
A number is an active result; n = inactive; u = inconclusive; x = no result given.

SMILES	HSF1 inh	TLR4-MyD88 BLA	NOD2 RIPK2 PPI	TLR9-MyD88 block	HSF-1 act
O=[N+]([O-])c1ccc(NN=C2CC3CCC2C3)c([N+](=O)[O-])c1 (stereo not drawn)	x	x	n	x	x
CCN1CCN(Cc2ccc(NC(=O)c3ccc(C)c(NC(=O)c4cncc(-c5cccs5)c4)c3)cc2C(F)(F)F)CC1	x	x	29	n	x
CC(/C=N/NC(=O)c1cccc(F)c1)=C\c1ccccc1	n	x	n	n	83
COc1cccc(C2C(C(=O)Nc3nc4ccccc4s3)=C(C)NC3=C2C(=O)CC(C)(C)C3)c1OC (stereo not drawn)	n	n	n	n	n
CCCNC(=O)C1(C)CCN(C(=O)c2cccc(C#N)c2)C1 (stereo not drawn)	x	x	n	x	x
Cc1cc(NC(=S)N(Cc2ccc(Br)cc2)Cc2ccc(C(=O)O)cc2)ccc1Cl	n	n	n	n	58
COc1cccc(C(=O)Nc2ccccc2)c1	n	n	n	n	n
N#C/C(=C\c1ccc(OCc2ccc(Br)cc2)cc1)C(=O)Nc1cccc(C(=O)O)c1	n	x	n	n	72.2
COc1ccc(C(=O)Nc2cccc(NC(C)=O)c2)cc1	x	x	n	x	x
O=C1c2ccccc2C(c2nnnn2Cc2ccccc2)N1Cc1cccs1 (stereo not drawn)	x	x	n	x	x
COc1ccc(-c2nnc(SCC(=O)/C(C#N)=C(\C)N)o2)cc1	n	n	n	n	81
NC(=S)NN=C1Cc2cccc3cccc1c23	x	x	n	n	x
Cc1ccc(C(=O)NCC(=O)OCc2cccc(Br)c2)cc1	n	x	n	n	n
CCOC(=O)c1ccccc1Nc1cn(C(C)=O)c2ccccc12	n	n	n	n	n
Cc1ccc2oc(=O)c(/C=C(\O)c3cccs3)nc2c1	n	x	n	n	119
CN(c1ccccc1)c1nc(-n2ccnc2)nc(-n2ccnc2)n1	n	n	n	n	n
CC(OC(=O)CCN1C(=O)C2CC=CCC2C1=O)C(=O)Nc1ccc(F)cc1 (stereo not drawn)	x	x	n	n	x
O=C(/C=C/Nc1ccc(F)cc1F)c1cccs1	n	n	n	n	77
COc1ccc(OC)c(S(=O)(=O)Nc2ccccc2O)c1	n	x	n	n	90
Cc1cc(C)nc(/N=C(\N)Nc2ccc3c(c2)OCCO3)n1	-54	n	n	n	n
CCOc1ccc(NC(=O)c2ccccc2O)cc1	n	n	n	n	102
Cc1cccc(CCNC(=O)COc2cc(=O)n(C)c3ccccc23)c1	n	n	n	n	n
Cn1c(N2CCOCC2)nc(-c2ccccc2)c1-c1ccccc1	-71.1	n	n	n	n
COc1cc(/C=C(\C#N)c2nc3ccccc3[nH]2)ccc1Oc1ccc([N+](=O)[O-])cn1	n	n	n	n	62
COc1cc(/C=N\Nc2nc3ccccc3[nH]2)cc(OC)c1OC	n	n	n	n	437.0
SMILES	HSF1 inh	TLR4-MyD88 BLA	NOD2 RIPK2 PPI	TLR9-MyD88 block	HSF-1 act
Nc1ccn([C@@H]2O[C@H](CNC(=O)[C@H]3CCC(=O)N3)[C@@H](O)[C@H]2O)c(=O)n1	x	x	n	n	x
Cn1c(SCC(=O)N2c3ccccc3Sc3ccc(Cl)cc32)nnc1-c1ccco1	x	n	n	n	x
COc1cccc(/C=C(\C#N)c2nc3ccccc3[nH]2)c1OCC(=O)O	-64	x	n	n	n
CSc1ccc(C2c3[nH]c4ccccc4c3CCN2C(=O)c2cc(C)n(C)n2)cc1 (stereo not drawn)	n	n	x	x	53.3
COc1cc(NC(=O)CSc2nnc3ccccn23)cc(OC)c1	x	x	n	n	x
CCOc1cc(N2CCOCC2)c(OCC)cc1NC(=O)c1ccc2ncsc2c1	x	x	n	n	x
CC1CCN(C(=O)Nc2ccc3nsnc3c2)CC1	n	n	n	n	57
O=C(CSc1nnc(-c2ccccc2Br)o1)N1CCOCC1	n	x	n	n	n
COc1ccccc1Nc1nc(N)nc(CSc2nc(C)cc(C)n2)n1	n	n	n	n	n
Cc1cc(O)ccc1C1(c2ccc(O)cc2C)OC(=O)c2ccccc21	n	n	n	n	n
CN(C)c1ccc(/C=N/N(CCO)C2=NS(=O)(=O)c3ccccc32)cc1	n	x	n	n	n
N#C/C(=C/c1ccc(N2CCCCCC2)o1)c1ccc(F)cc1	n	n	39	24	114
CC(=O)Nc1ccc(NC2=CC(=O)c3ccccc3C2=O)cc1	n	x	n	n	77
CC(C)C(=O)N1CCN(CCN2C(=O)c3cccc4cccc(c34)C2=O)CC1	n	x	n	n	n
COc1cccc(NC(=O)CCC(=O)N2CC(C)Oc3ccc(C)cc32)c1 (stereo not drawn)	n	x	n	n	n
O=C1CCCC(O)=C1Sc1cc(Cl)c(Cl)cc1Cl	n	x	n	x	n
c1ccc(-c2nc3ccccc3nc2N2CCOCC2)cc1	n	n	n	n	n
O=C(Nc1ccc(Cl)cc1)P(=O)(O)c1ccccc1	x	x	n	n	x
CN(C)c1ccc(-c2nc3n(n2)C(c2cccnc2)C2=C(CC(C)(C)CC2=O)N3)cc1 (stereo not drawn)	-70	n	n	n	n
Cc1ccc(NC(=O)NC(=O)CN2CCN(c3ccc(O)cc3)CC2)c(C)c1	-66	x	n	n	n
COC(=O)/C(=C\Nc1ccccc1N)c1ncc(C(F)(F)F)cc1Cl	n	n	n	n	138
CC(=O)n1cc(Nc2ccc([N+](=O)[O-])cc2)c2ccccc21	n	n	n	n	n
CCNc1c(NC(=O)c2ccc3c(c2)OCO3)c(=O)oc2ccccc12	n	x	n	n	n
CC(=O)c1c(C)[nH]c(C(=O)CSc2nc3ccccc3c(=O)n2CCCN2CCOCC2)c1C	n	n	n	n	n
Cn1cc([N+](=O)[O-])c(C(=O)Nc2ccc(Br)cn2)n1	n	n	n	n	53
SMILES	HSF1 inh	TLR4-MyD88 BLA	NOD2 RIPK2 PPI	TLR9-MyD88 block	HSF-1 act
N#Cc1ccccc1OCc1nnc(-c2ccccc2Br)o1	n	x	n	n	83
CC(C)c1nnc(NC(=O)C2CCN(C(=O)c3ccco3)CC2)s1	-64	x	n	n	n
CC(=O)Nc1cc(C(=O)N(C)Cc2ccco2)ccc1Sc1ccc(C)cc1	-80.9	n	n	n	n
O=C(CC1c2cc(F)ccc2C=C(c2ccsc2)N1c1ccc(C#CCCO)cc1)c1ccco1 (stereo not drawn)	x	x	n	x	x
CCNc1nc(NCC)n2c(SCC(=O)c3ccc(C(C)C)cc3)nnc2n1	n	n	n	n	51
C=CCSc1nc(-c2ccc(OC)cc2)c(C#N)c(=O)n1CC=C	n	n	n	n	64.9
Oc1[nH]c(N=C2N=c3ccccc3=N2)c2ccccc12	n	x	n	n	288.2
CCOC(=O)Cc1csc(NC(=O)c2c(C)noc2C)n1	n	x	n	n	n
COc1ccc(C(CNC(=O)CCC(=O)c2ccc(C)s2)N2CCOCC2)cc1 (stereo not drawn)	x	x	n	n	x
COc1ccccc1CNC(=O)CN(C)Cc1ccc(SC)cc1	n	x	n	n	n
